# From PubChem BioAssay
# Hits are enriched below; roughly 3.3% of the tested compounds scored in any of these assays.
# AmpC inh detg – inhibitors of E. coli AmpC beta-lactamase with detergent; actives 0.041% (n = 370,000); P00811; Potency, µM (series often up to 114 µM), for the others: top-dose activity change, negative = inhibition, usual class: inhibitors; AmpC hydrolysis of nitrocefin, absorbance 480 nm, 0.01% Triton;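 also: 0% = no-compound wells and -100% = no-enzyme wells; nearly all actives have a fitted effect of over 25% in size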
# Target sequence (P00811 whole entry, looked up): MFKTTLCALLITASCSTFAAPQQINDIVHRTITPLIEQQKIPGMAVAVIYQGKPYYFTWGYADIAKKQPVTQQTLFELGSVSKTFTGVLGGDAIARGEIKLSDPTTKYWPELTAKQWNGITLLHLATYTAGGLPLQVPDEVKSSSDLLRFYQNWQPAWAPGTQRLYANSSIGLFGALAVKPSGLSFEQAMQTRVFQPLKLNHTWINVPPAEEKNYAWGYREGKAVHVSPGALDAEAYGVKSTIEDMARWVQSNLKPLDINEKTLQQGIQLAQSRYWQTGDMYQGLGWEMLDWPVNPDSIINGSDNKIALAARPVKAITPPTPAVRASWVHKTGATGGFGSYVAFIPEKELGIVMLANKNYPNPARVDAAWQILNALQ
#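 20 mM phosphate pH 7.0 + 0.01% (detergent screen) or 0.0001% Triton X-100; 5.3 nM AmpC reagent; cpd preinc 15 min RT; nitrocefin (800 uM stock) to start; A480 q20 s × 4 min; Activity was normalised to no-enzyme and no-compound control wells.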
# AmpC no deterg – inhibitors of E. coli AmpC beta-lactamase without detergent | actives 0.52% (n = 330,000) | Potency, µM (titrated, usually from 57.1 µM), inactives show at the top dose activity change, negative = inhibition, hits mostly inhibitors | P00811 | AmpC nitrocefin hydrolysis, absorbance 480 nm, 0.0001% Triton | AID 485341;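 also: plate controls were no compound for no effect and no enzyme for full effect; nearly all actives have a fitted effect of over 20% in size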
#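 20 mM phosphate pH 7.0 + 0.01% (detergent screen) or 0.0001% Triton X-100; 5.3 nM AmpC reagent; cpd preinc 15 min RT; nitrocefin (800 uM stock) to start; A480 q20 s × 4 min; Activity was normalised to no-enzyme and no-compound control wells.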
# Sm TGR inh – S. mansoni TGR enzyme inhibition. Q962Y6. purified TGR, DTNB reduction, TNB absorbance 405 nm. Potency, µM (top dose mostly 114 µM), for the others: at the top dose activity change, negative = inhibition, hits mostly inhibitors. actives 3% (n = 360,000). AID 485364; also: nearly all actives have a fitted effect of over 60% in size
#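 Kinetic colorimetric format: TGR-catalysed, NADPH-driven DTNB reduction monitored via TNB absorbance. Enzyme dispensed at 20 nM; compound exposure 15 min at room temperature before reaction start.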
# An asterisk follows results filed as active; ? = inconclusive; nt = no result shown; [ ] = another dose, or the depositor's remark. Calls follow the shape of the dose curve; as a rule, active = well fitted curve in the direction sought with a large enough effect; inconclusive = small, poorly fitted or top-dose-only effect, or another doubt; inactive = no such curve, though single readings can be large; an effect the other way counts as inactive or inconclusive. Unless noted, % is scaled to controls: 0 for no effect and ±100 for the full control effect; potency is read from the fitted curve at half-maximal effect.
SMILES,AmpC inh detg,AmpC no deterg,Sm TGR inh
Cc1nn(Cc2ccccc2)c2c1C(c1ccco1)C(C#N)=C(N)O2 (configuration not stated),-3%,-28%,50µM*
CCc1ccc(NC(=O)CCc2c(C)nn(-c3ccc(N4CCCCC4)nn3)c2C)cc1,-17%,100%,-13%
Cc1ccc(/C=C/C(=O)c2ccc(C)cc2)cc1,-1%,-23%,3%
COc1ccc(N2C(=O)CC(N(CCc3ccccc3)C(=O)/C=C/C(=O)O)C2=O)cc1 (configuration not stated),4%,-14%,?
O=C(C1CCC(Cn2c(=O)c3sccc3n(Cc3cccc(F)c3)c2=O)CC1)N1CCOCC1 (configuration not stated),2%,nt,-1%
COc1cc(C(=O)O)c([N+](=O)[O-])c(OC)c1OC,6%,-12%,2%
COc1ccc(C(=O)N2CCCC(N3CCN(c4ccccc4F)CC3)C2)c(OC)n1 (configuration not stated),?,86%,?
CCOC(=O)/C=C/C(=O)OCC(=O)Nc1c(Cl)cccc1Cl,-10%,-18%,20µM*
COCCNC(=O)CSc1nnc(-c2ccc(OC)c(OC)c2)c(-c2ccc(OC)c(OC)c2)n1,-1%,nt,0%
O=C(/C=C/c1ccco1)c1cccnc1,-10%,-15%,13µM*
CCOc1ccc(N2C(=O)CC(Cc3cc(C)cc(C)c3)C2=O)cc1 (configuration not stated),-14%,20%,0%
Cc1ccc(CN(C)C(=O)c2ccccc2NC(=O)c2ccccc2)o1,-19%,-16%,40µM*
COc1cccc(-c2nc(CS(=O)(=O)CC(=O)N3CCN(c4ccccn4)CC3)c(C)o2)c1,?,146%,50µM*
Cc1cc(C(C2C(=O)CC(C)(C)CC2=O)C2C(=O)CC(C)(C)CC2=O)cc(C)c1OC(F)F,-9%,-31%,32µM*
CC(=O)N1CCn2c3c(c4cc(C)ccc42)CCCC31 (configuration not stated),-4%,118%,-12%[57.1 µM]
COc1ccc2c(c1OC)C(=O)OC2Nc1nc(-c2cccc([N+](=O)[O-])c2)cs1 (configuration not stated),9%,-25%,3%
COc1cccc(C2C(C(=O)c3ccc(C)o3)=C(O)C(=O)N2c2cc(C)on2)c1 (configuration not stated),0%,-26%,?
O=C(O)c1ccc(S(=O)(=O)c2ccc([N+](=O)[O-])cc2[N+](=O)[O-])cc1,?,-28%,0.1µM*
Cc1ccc(-c2nnc(Nc3ccc(Cl)cc3)c3ccccc23)cc1S(=O)(=O)N1CCOCC1,2%,nt,5%
N#CC1=C2SCN(Cc3ccco3)CN2C(=O)CC1c1ccc(Cl)cc1 (configuration not stated),-16%,-28%,-3%
CN1CC=C2C(C#N)=C(N)C(C#N)(C#N)C(CCc3ccccc3)C2C1 (configuration not stated),4%,-31%,-16%
COC(=O)COc1ccc(S(=O)(=O)NCc2ccco2)cc1,?,-17%,35µM*
Cc1ccccc1Cc1c(C)nc2nc(SCC(=O)NCc3ccco3)nn2c1C,-10%,9%,25µM*
O=c1c2ccccc2n(Cc2ccccc2Cl)c(=O)n1CCc1ccccc1,1%,nt,-1%
CCCc1cc(=O)[nH]c(SCC(=O)c2cc(C)n(CC(F)(F)F)c2C)n1,-15%,-1%,-8%
SMILES,AmpC inh detg,AmpC no deterg,Sm TGR inh
COc1cccc(CN2CCN(Cc3ccc4c(NC(C)=O)cccc4n3)CC2CCO)c1 (configuration not stated),2%,26%,20µM*
C[C@H](NC(=O)c1ccc(Cl)cc1)C(=O)NNC(=O)c1cccs1,2%,-12%,-4%
O=C(C#Cc1ccccc1)c1cccc([N+](=O)[O-])c1,?,-29%,0.25µM*
O=C(CSc1ncccn1)N1CCc2ccccc2C1,4%,0%,12%
O=C(C[n+]1cccc2ccccc21)c1ccc(Br)cc1,?,-22%,17%
Cc1ccc(CCNC(=O)c2cc(S(=O)(=O)N3CCOCC3)cn2C)cc1,-10%,-14%,-2%
CCN(CC(=O)NCc1ccc(Cl)cc1)C(=O)/C=C/c1ccc(Cl)c([N+](=O)[O-])c1,-2%,-43%,-8%
O=C(O)Cn1c(-c2cccs2)cc2cc(Cl)ccc21,8%,nt,-12%
CCOc1ccc(NC(=O)c2cccc(N3CCCS3(=O)=O)c2)cc1,-7%,nt,-1%
Cc1ccc2c(=O)cc(C(=O)Nc3c(C(=O)Nc4cccc(Cl)c4)oc4ccccc34)oc2c1,13%,nt,-1%
